In the library only some 3.2% were active in any assay of this set; here they are far more common.
Tau fil binding = binds recombinant human tau filaments; recombinant tau filaments, thioflavin S fluorescence, 15 h; filaments grown with octadecylsulfate alongside compound; Potency, µM (titrated, usually from 57.1 µM), for inactives: top-dose activity change, negative = inhibition; hit rate 2% among 71,000;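 further: on the % scale 0 is the no-effect control and ±100 the full control effect; actives lower thioflavin S fluorescence by blocking filaments or displacing dye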
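Quantitative HTS: thioflavine S signal from ODS-induced tau filaments, excited at 450 nm, emission 510 nm. Conditions: 1 uM tau, 30 uM ODS, 15 h at 37 C, pH 7.4.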
15-hLO inh = blocks human 15-lipoxygenase activity | purified 15hLO-1, xylenol orange hydroperoxide absorbance | Potency, µM (highest dose often 57.1 µM), for inactives: at the highest dose activity change, negative = inhibition, actives largely listed as inhibitors | hit rate 1.4% among 74,000 | AID 887; further: on the % scale 0 is the no-effect control and ±100 the full control effect; nearly all actives have a fitted effect of over 55% in size
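Compounds were preincubated 15 min at room temperature with 40 nM purified human enzyme (25 mM Hepes pH 7.5, 0.01% Triton X-100); 50 uM arachidonic acid reacted 6 min. Fe-xylenol orange detection, 30 min, absorbance ratio 573/405 nm.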
Hsp90 Hop PPI = changes Hsp90-Hop TPR2A binding signal, up or down | AlphaScreen TPR2A-His6 binding biotin-Hsp90 C-terminal peptide | Potency, µM (titrated, usually from 57 µM), for the others: top-dose activity change, negative = inhibition | hit rate 0.44% among 71,000 | AID 595; active means well fitted curve in either direction with a large enough effect; inconclusive means small, poorly fitted or top-dose-only effect, or another doubt; further: on the % scale 0 is the no-effect control and ±100 the full control effect
USP2a inh = inhibitors of human ubiquitin-specific protease USP2a. O75604. hit rate 0.1% among 60,000. Potency, µM (titrated, usually from 38.3 µM), for inactives: at the highest dose activity change, negative = inhibition, actives largely listed as inhibitors. AID 927. USP2a enzymatic assay, qHTS inhibition; further: nearly all actives have a fitted effect of over 60% in size
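USP2 core (20 nM final) was preincubated with compound for 30 min at RT in 20 mM Tris-HCl pH 8.0, 2 mM CaCl2, 2 mM beta-mercaptoethanol; Ub-PLA2 (20 nM) plus NBD C6-HPC (20 uM) then added, fluorescence read after 2.5 h.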
Numbers without * were called inactive; i = inactive; u = inconclusive; x = not tested or not shown; ! = not active in a repeat; [ ] = remark or other dose. Unless noted, the call rests on the fitted dose curve; in most records, active means well fitted curve in the direction sought with a large enough effect; inconclusive means small, poorly fitted or top-dose-only effect, or another doubt; inactive means no such curve, though single readings can be large; an effect the other way counts as inactive or inconclusive. Potency means the concentration at half of the fitted maximal effect.

SMILES	Tau fil binding	15-hLO inh	Hsp90 Hop PPI	USP2a inh
CC(C)(C(=O)O)c1ccc(C(O)CCCN2CCC(C(O)(c3ccccc3)c3ccccc3)CC2)cc1 (configuration not stated)	x	20µM*!	x	6%
Cn1c(NCc2ccco2)nc2ccccc21	16µM*	-28%	-10%	34%
Cc1ccc(C(=O)C2CCN(CC(=O)Nc3ccc(N(C)C)cc3)CC2)cc1	20µM*	-17%	-16%	7%
Oc1cc(O)cc(/C=C\c2ccc(O)c(O)c2)c1	u	0.79µM*	u	-4%
Cc1cc(N)ccc1-n1c(C)ccc1C	25µM*	u	-3%	0%
N#Cc1cc2c(nc1SCc1cccnc1)CCC2	4%	0%	4%	-3%
COc1ccc2[nH]cc(CCNc3cc(-c4ccccc4C(F)(F)F)ncn3)c2c1	-10%	16µM*	-21%	16%
COc1ccccc1CNc1ncncc1-c1ccc(N(C)C)cc1	-13%	-16%	u	-25%
CCOC(=O)c1[nH]cc(-c2ccccc2)c1N1CCOCC1	-5%	25µM*	-4%	3%
CCOC(=O)c1oc2ccccc2c1CSc1nnc(-c2ccco2)o1	5%	-7%	1%	-1%
CCCCn1c(SCc2ccc(C(=O)OC)o2)nc2cc(S(N)(=O)=O)ccc21	9%	3%	-5%	-1%
O=C(O)[C@H]1CN[C@H](C(=O)O)C1	40µM*	u	-6%	x
NC(N)=NCCCC(=O)O	11%[11.4 µM]	2%[11.4 µM]	-6%[11 µM]	x
CCOC(=O)c1cc(-c2ccco2)nc2c1c(C)nn2CCC#N	16µM*	u	-11%	35%
N#Cc1c(N)nc(SCc2ccccc2)c(C#N)c1-c1ccco1	-11%	u	17%	40%
COc1cc(CN2CCC(C(=O)NC3CCCC3)CC2)cc(OC)c1O	7%	25µM*	-9%	-16%
CCOC(=O)C1CCN(Cc2ccccc2C(F)(F)F)CC1	-8%	-6%	0%	0%
CN(CCc1ccccn1)c1ccc2c(c1)C(=O)c1ccccc1-2	4µM*	2%[11.4 µM]	u	x
CN1CCN(c2ncc3nc(-c4ccccc4)c(=O)n(C)c3n2)CC1	-12%	-2%	-2%	36%
Fc1ccc(Nc2nc(-c3ccoc3)nc3ccccc23)cc1	13µM*	0%	-4%	144%
NCCC[C@@H](CC(=O)N[C@@H]1CCNC[C@H]1C(=O)N[C@H](CC(=O)N[C@@H](CCC(=O)O)CC(=O)O)Cc1ccccc1)NC(=O)C[C@H](CO)NC(=O)[C@@H]1CNCC[C@H]1N	-29%	x	32µM*	x
COc1ccc(OC)c(NC(=O)c2cc(-c3cc(Cl)ccc3O)n[nH]2)c1	226%	-15%	-1%	26%
Nc1ncnc2c1ncn2C[C@@H](O)C(=O)O	-4%[11.4 µM]	5%[11.4 µM]	1%[11 µM]	x
CCOC(=O)N1CCC(NC(=O)CSc2cc(=O)n(C)c3ccc(Cl)cc23)CC1	-22%	13%	u	-5%
O=C(Nc1ccc(-c2nc3cccnc3s2)cc1)c1ccco1	64%	25µM*	u	x
SMILES	Tau fil binding	15-hLO inh	Hsp90 Hop PPI	USP2a inh
COc1ccc(NC(=O)N2CCC3(CC2)CCN(C(=O)c2cccc(F)c2)CC3)cc1	10%	12%	-2%	52%
COCCn1c(=O)c(-c2cccs2)nc2cnc(N(C)C)nc21	i	0%	8%	133%
Nc1ccc(N=Nc2ccccc2)c(N)n1	13µM*	u	u	7%
CO[C@H]1C=CO[C@]2(C)Oc3c(C)c(O)c4c(O)c(c5c(c4c3C2=O)NC2(CCN(CC(C)C)CC2)N=5)=NC(=O)C(C)=CC=C[C@@H](C)[C@@H](O)[C@@H](C)[C@@H](O)[C@@H](C)[C@@H](OC(C)=O)[C@@H]1C	1.6µM*	14%[25.6 µM]	-19%[26 µM]	94%[17.1 µM]
Cc1noc(C)c1-c1nccc(N2CCN(C)CC2)n1	-2%	9%	0%	36%
C=CCn1c(SCC(=O)Nc2ccc(NC(=O)c3ccco3)c(OC)c2)nnc1-c1ccncc1	13µM*	0%	-6%	24%
O=c1cc(-c2ccccc2O)oc2c(O)c(O)ccc12	40µM*	u	-22%	x
Cn1c(=O)c(-c2cccc(F)c2)nc2cncnc21	0%	5%	-2%	55%
CCOC(=O)c1snc2c(=O)[nH]cnc12	2%	18%	1%	x
COc1ccc(Oc2ncc3nc(CCc4ccccc4)c(=O)n(CCC#N)c3n2)cc1	-6%	1%	3%	42%
Clc1ccc2c(c1)N=C(N1CCNCC1)c1ccccc1N2	40µM*	2%[25.6 µM]	-1%	x
